The assay can be described thus: chemical genetic growth profiling, strain panel (AID 1159580).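 Note: tested at 20 µM; growth read once vehicle control cultures reached saturation at 30 °C; 1 = growth at the plate median or of vehicle wells; lower values mean less growth of the strain.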 Conditions: S. cerevisiae deletion strains, growth OD.
[1] abbreviates: locus YAL040C, strain CLN3, stronger effect = lower value.
[2] abbreviates: locus YCL061C, strain MRC1 (second series), stronger effect = lower value.
Where [3] appears, read: locus YDR150W, strain NUM1, stronger effect = lower value.
The mark [4] stands for this setting: locus YDR363W, strain ESC2, stronger effect = lower value.
[5] abbreviates: locus YER002W, strain NOP16, stronger effect = lower value.
The mark [6] stands for this setting: locus YGR229C, strain SMI1, stronger effect = lower value.
[7] abbreviates: locus YJR075W, strain HOC1, stronger effect = lower value.
Where [8] appears, read: locus YMR263W, strain SAP30, stronger effect = lower value.
[9] abbreviates: locus YNL153C, strain GIM3, stronger effect = lower value.
Setting [10] is: locus YNL175C, strain NOP13, stronger effect = lower value.
Where [11] appears, read: locus YNL197C, strain WHI3, stronger effect = lower value.
Where [12] appears, read: locus YNL224C, strain SQS1, stronger effect = lower value.
Where [13] appears, read: locus YNL322C, strain KRE1, stronger effect = lower value.
Setting [14] is: locus YOR083W, strain WHI5 (second series), stronger effect = lower value.
The mark [15] stands for this setting: locus YPL241C, strain CIN2, stronger effect = lower value.
Setting [16] is: locus YGR078C, strain PAC10, stronger effect = lower value.

About 2,000 (36%) of roughly 5,500 compounds were called active. Another 18% or so got no clear call; they are omitted. This is one part of the list. Values without a mark were called inactive. Cut-off read from the data, not from the text of the source: active = normalized growth mostly below about 0.91 (no sharp cut-off); inconclusive = no clear call, values can overlap the other calls; inactive = mostly above about 0.92.

Regarding `C[N+](C)(C)CCOC(=O)CCC(=O)OCC[N+](C)(C)C`, the normalized growth was 0.988 under setting [1]; 1.01 under setting [2]; 1.02 under setting [3]; 1.01 under setting [4]; 1.01 under setting [5]; 1.04 under setting [6]. The normalized growth was 0.992 under setting [7]; 1 under setting [8]; 1.03 (locus YMR307W, strain GAS1, stronger effect = lower value); 1.03 under setting [9]; 1.01 under setting [10]; 1.02 under setting [11]. Moreover, the normalized growth is, setting by setting: under setting [12], 1.01; under setting [13], 0.992; under setting [14], 1.02; under setting [15], 0.987.
Turning to `C[N+](C)(C)CCOC(=O)CBr`, the normalized growth under setting [3] is 1.06 [resistant] (active); the normalized growth under setting [4] was 1.05; the normalized growth under setting [5] is 1; the normalized growth under setting [16] was 1.02; the normalized growth under setting [8] was 1.01; the normalized growth under setting [9] was 1.07. The normalized growth by setting is: under setting [10], 1.02; under setting [11], 0.985; under setting [12], 1.01; under setting [14], 1.05; under setting [15], 1.01.
Take `Cn1cnc(CCN)c1`: the normalized growth is, setting by setting: (locus YAL013W, strain DEP1, stronger effect = lower value) 1.01; under setting [1], 0.999; under setting [2], 0.995; under setting [4], 0.979; under setting [5], 0.98; under setting [16], 1.01. For the same compound, the normalized growth by setting is: under setting [6], 1.01; under setting [7], 1.01; under setting [8], 1; under setting [9], 1; under setting [10], 0.986; under setting [11], 0.992. In addition, the normalized growth reads like this: under setting [12], 0.983; under setting [13], 1.01; under setting [14], 0.99.

(Values after PubChem BioAssay AID1159580 (chemical genetic matrix, 2015).)
